“And” between values parts separate entries of the source, which are not always exact repeats. Equal entries are not always repeated. Inconclusive results are not listed. The source holds several records for some structures; these can differ, active in one and inactive in another. The source made the active and inactive calls. How the source made its calls: active means hit-call score of the fitted dose curve at least 0.9, where 1 is the maximum; inconclusive means response in the unintended direction; inactive means score below 0.9.

Cellular tumor antigen p53 (Homo sapiens), sequence (P04637 whole entry, looked up, the tested form may be a part): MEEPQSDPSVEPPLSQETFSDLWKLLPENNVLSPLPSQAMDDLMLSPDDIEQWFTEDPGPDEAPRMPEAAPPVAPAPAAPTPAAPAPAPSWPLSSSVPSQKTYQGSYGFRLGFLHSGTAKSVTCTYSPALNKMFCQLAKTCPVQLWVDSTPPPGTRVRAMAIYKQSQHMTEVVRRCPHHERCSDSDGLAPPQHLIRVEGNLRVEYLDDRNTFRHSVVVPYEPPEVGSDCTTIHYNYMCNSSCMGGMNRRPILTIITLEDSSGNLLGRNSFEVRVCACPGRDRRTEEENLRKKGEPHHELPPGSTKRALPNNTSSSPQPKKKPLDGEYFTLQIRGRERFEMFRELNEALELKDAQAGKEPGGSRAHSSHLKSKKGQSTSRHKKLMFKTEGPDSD

The assay has as its target Cellular tumor antigen p53 (Homo sapiens) (UniProt P04637). Description: TOX21_p53_BLA_p4_ratio: Tox21 HCT-116 p53 Agonism Beta-lactamase Assay, Ratio, Phase 4 (AID 2283601). The source says: TOX21_p53_BLA_p4 is a cell-based, single-readout assay that uses HCT116, a human intestinal cell line, […] in a 1536-well plate.TOX21_p53_BLA_p4_ratio is an assay readout measuring reporter gene via receptor activity and designed using inducible reporter (beta lactamase induction) detected with GAL4 b-lactamase reporter gene. The signal is derived from the ratio of cleaved (ch2) to uncleaved (ch1)reporter gene substrate used as the measure of target activity.Data from the assay component TOX21_p53_BLA_p4_ratio was analyzed into 1 assay endpoint. This assay endpoint, TOX21_p53_BLA_p4_ratio, was analyzed in the positive analysis fitting direction relative to DMSO as the negative control and baseline of activity. Using a type of inducible reporter, gain-of-signal activity can be used to understand changes in the reporter gene as they relate to the gene TP53. Furthermore, this assay endpoint can be referred to as a primary readout, because this assay has produced multiple assay endpoints where this ratio serves a reporter gene function to understand target activity. To generalize the intended target to other relatable targets, this assay endpoint is annotated to the DNA binding intended target family, where the subfamily is tumor suppressor.
Thawing Method: Place 14 mL of pre-warmed thaw medium into a 15 mL of conical tub. Remove the vial of cells to be thawed from liquid nitrogen and thaw rapidly by placing at 37C in a water bath with gentle agitation for 1-2 minutes. Decontaminate the vial by wiping with 70% ethanol before opening in a biological safety cabinet. Transfer the vial contents drop-wise into 14 mL of thaw medium in a sterile 15-mL conical tub. Centrifuge cells at 900 rpm for 4 minutes and resuspend in thaw medium. Transfer contents to the T75 tissue culture flask containing Thaw Medium and place flask in a humidified 37C/5% CO2 incubator. Switch to growth medium at first passage.Propagation Method: Aspirate medium, rinse once in DPBS, add 0.25% Trypsin/EDTA and swirl to coat the cell evenly. Add an equal volume of Growth Medium to inactivate Trypsin after 2-3 minutes incubation at 37C. Centrifuge cells at 900 rpm for 4 minutes and resuspend in growth medium. Cell should be passage or fed at least twice a week.Assay Protocol: Harvest cells from culture in growth medium and resuspend in assay medium. 2.2 Dispense 4000 cells/5 uL/well into 1536-well black/clear bottom plates using a Multidrop dispenser. After the cells were incubated at 37C for 5 hours, 23 nL of compounds dissolved in DMSO were transferred to the assay plate by a PinTool resulting in a 217-fold dilution. Incubate the plates for 16 hours at 37C, 5% CO2. Add 1 uL of 6X LiveBLAzer FRET B/G (CCF4-AM) Substrate Mixture to each well using a BioRAPTR dispenser and incubate the plates at room temperature for 2 hours. Measure fluorescence intensity at 460 and 530 nm emission and 405 nm excitation by an Envision detector. Data is expressed as the ratio of 460nm/530nm emissions. Add 4 uL of Cell-titer Glo to each well using BioRAPTR and incubate the plates at room temperature for 2 hours. Measure fluorescence intensity by a VewLux plate reader.
Consider `Nn1cnnc1`, for which the result was inactive.
As to `CO/C=C(/C(=O)OC)c1ccccc1COc1cccc(C(F)(F)F)n1`, the AC50 was 5.53 µM (active).
With `CCOCCOC(C)=O`, the result was inactive.
Regarding `CCCCCCOC(=O)c1ccccc1C(=O)OCCCCCC`, the outcome was inactive.
As for `O=C(O)C(F)(F)C(F)(F)C(F)(F)C(F)(F)C(F)(F)C(F)(F)C(F)(F)C(F)(F)F`, the result was inactive.
With `C=CC(=O)NCNC(=O)C=C`, the outcome was inactive.
Same read-out and setting: for `O=C(NC(=O)c1c(F)cccc1F)Nc1cc(Cl)c(OC(F)(F)C(F)F)c(Cl)c1` the value was “inactive”; for `C1CC2OC2CC1C1CO1` (stereo not given), “inactive”.
In the case of `C[C@]12CCC(=O)C=C1CC[C@@H]1[C@@H]2CC[C@]2(C)C(=O)CC[C@@H]12`, the outcome was inactive.
As for `CCOP(=S)(OCC)SCSC(C)(C)C`, the outcome was inactive.
In the case of `CC(c1ccc(O)cc1)(c1ccc(O)cc1)c1ccc(O)cc1`, the AC50 was 80.8 µM (active).
Turning to `OCC(O)CO`, the outcome was inactive.
Turning to `CCCCCCCCCC[N+](C)(C)CCCCCCCCCC`, the AC50 was 26.8 µM (active) and 35 µM (active).
Regarding `CC1=C2C[C@H]3[C@@H](CC=C4C[C@@H](O)CC[C@@]43C)[C@@H]2CC[C@]12O[C@@H]1C[C@H](C)CN[C@H]1[C@H]2C`, the outcome was inactive.
As for `O=C(O)C(F)(F)C(F)(F)C(F)(F)C(F)(F)C(F)(F)C(F)(F)C(F)(F)C(F)(F)C(F)(F)F`, the result was inactive.
Still for that read-out and setting: then `Clc1ccc(Cl)cc1`, with “inactive”; and `Cc1cccc(C)c1N`, with “inactive”.
With `CCC(C)c1cc([N+](=O)[O-])cc([N+](=O)[O-])c1O` (stereo not given), the concentration at half-maximal activity (AC50) is 4.83 µM (active).
On the same count and under the same terms, for `CCC(C)(c1ccc(O)cc1)c1ccc(O)cc1` the value was 84.6 µM (active) and 82.3 µM (active).
For `CC#Cc1cc(C)nc(Nc2ccccc2)n1`, the outcome was inactive.
`CN(C)CCO`: the outcome was inactive.
As to `Cc1cc(-c2ccc(N)c(C)c2)ccc1N`, the AC50 is 70.7 µM (active) and the outcome was inactive.
With `ClC(Cl)=C(c1ccc(Cl)cc1)c1ccc(Cl)cc1`, the outcome was inactive.
On the same count and under the same terms, for `Cc1cccc([N+](=O)[O-])c1` the value was “inactive”; for `Nc1ccc(-c2ccc(N)cc2)cc1`, “inactive”.
For the molecule `CC(C)C(=O)OCC(C)(C)C(OC(=O)C(C)C)C(C)C` (stereo not given), the result was inactive.
For the molecule `c1ccc(-c2ccccc2)cc1`, the outcome was inactive.
`CCCCCCCCOC(=O)c1ccccc1C(=O)OCCCCCCCC`: the result was inactive.
Same read-out and setting: for `NS(=O)(=O)C(F)(F)C(F)(F)C(F)(F)C(F)(F)C(F)(F)C(F)(F)C(F)(F)C(F)(F)F` the value was “inactive”.
Regarding `C=CC(N)=O`, the result was inactive.
Still for that read-out and setting: then `CCCCCCCCCc1ccc(O)cc1`, with “inactive”.
For the molecule `CCOC(=O)C(O)(c1ccc(Cl)cc1)c1ccc(Cl)cc1`, the AC50 was 68.6 µM (active) and 60.8 µM (active).
Turning to `C[C@]12CCC(=O)C=C1CC[C@@H]1[C@@H]2CC[C@@]2(C)[C@H]1CC[C@]2(C)O`, the outcome was inactive and the AC50 is 48.6 µM (active).
Turning to `Cc1cc(O)ccc1Cl`, the result was inactive.
Turning to `c1cc2ccc3cccc4ccc(c1)c2c34`, the outcome was inactive.
With `Oc1ccc(Cl)cc1Cl`, the outcome was inactive.
For the molecule `COS(=O)(=O)OC`, the outcome was inactive.
`CCCN(CCC)N=O`: the result was inactive.

Values taken from PubChem BioAssay (EPA / NIEHS).
